Measured values taken from the supplement of paper PMC6555819.

Tests used:
Assay in all cases: PBM binding z-score (relative to random genomic background probes); higher = stronger binding; sequences stand for … in GC…GCGATTGACAGCGTAGAATGAAGG
[1] = system: FXR:RXRa (NR concentration 270 nM, RXRa partner concentration 90 nM)
In short: (§1)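 On custom Agilent 4×180K arrays, double-stranded probes with 34-nt variable regions carried direct-repeat seeds, single-nucleotide variants, half-site ablations or random human genomic background. Ligand-free nuclear receptor dimers were applied for 1 h, and binding was read with antibodies against each partner (one per run). Binding z-scores come from regression-normalized fluorescence, with the random background probes as reference.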

[2] = system: LXRa:RXRa (NR concentration 270 nM, RXRa partner concentration 90 nM)
In short: as §1

[3] = system: LXRa homodimer (NR concentration 270 nM)
In short: as §1

[4] = system: LXRb:RXRa (NR concentration 270 nM, RXRa partner concentration 90 nM)
In short: as §1

[5] = system: LXRb homodimer (NR concentration 270 nM)
In short: as §1

[6] = system: PPARa:RXRa (NR concentration 270 nM, RXRa partner concentration 90 nM)
In short: as §1

[7] = system: PPARg:RXRa (NR concentration 180 nM, RXRa partner concentration 90 nM)
In short: as §1

[8] = system: PPARg:RXRa 270nM:90nM, anti-RXR (NR concentration 270 nM, RXRa partner concentration 90 nM)
In short: as §1

[9] = system: PPARg:RXRa 30nM:10nM, anti-RXR (NR concentration 30 nM, RXRa partner concentration 10 nM)
In short: as §1

[10] = system: PPARg:RXRa 90nM:30nM, anti-RXR (NR concentration 90 nM, RXRa partner concentration 30 nM)
In short: as §1

[11] = system: PPARg:RXRa DBDmut IVT, anti-RXR (DBD mutation: RXRa K156A/R161A, NR concentration 270 nM, RXRa partner concentration 90 nM)
In short: as §1

[12] = system: PPARg:RXRa IVT, anti-PPARg (NR concentration 270 nM, RXRa partner concentration 90 nM)
In short: as §1

[13] = system: PPARg DBDmut:RXRa IVT, anti-PPARg (DBD mutation: PPARg1 K132A/R137A, NR concentration 270 nM, RXRa partner concentration 90 nM)
In short: as §1

[14] = system: PPARg DBDmut IVT, anti-PPARg (DBD mutation: PPARg1 K132A/R137A, NR concentration 270 nM)
In short: as §1

[15] = system: PPARg homodimer (NR concentration 180 nM)
In short: as §1

[16] = system: PXR:RXRa (NR concentration 270 nM, RXRa partner concentration 90 nM)
In short: as §1

[17] = system: PXR homodimer (NR concentration 270 nM)
In short: as §1

[18] = system: RARa:RXR (NR concentration 270 nM, RXRa partner concentration 90 nM)
In short: as §1

[19] = system: RARa homodimer (NR concentration 270 nM)
In short: as §1

[20] = system: RARb:RXRa (NR concentration 270 nM, RXRa partner concentration 90 nM)
In short: as §1

Row | Sequence | PBM binding z-score [1] | PBM binding z-score [2] | PBM binding z-score [3] | PBM binding z-score [4] | PBM binding z-score [5] | PBM binding z-score [6] | PBM binding z-score [7] | PBM binding z-score [8] | PBM binding z-score [9] | PBM binding z-score [10] | PBM binding z-score [11] | PBM binding z-score [12] | PBM binding z-score [13] | PBM binding z-score [14] | PBM binding z-score [15] | PBM binding z-score [16] | PBM binding z-score [17] | PBM binding z-score [18] | PBM binding z-score [19] | PBM binding z-score [20]
1 | TGAATGAGGTTATAAGATCGGGGAACGTTGCAAA | 1.36 | 1.27 | -0.276 | 1.05 | 0.228 | 2.6 | 0.897 | 1.59 | 0.637 | 1.13 | 1.5 | 1.78 | 1.32 | 0.272 | -0.104 | 0.636 | -0.242 | 1.05 | -0.252 | 1.08
2 | CGAACTAGGTTAAGGACAGTGAATCTCCGCACGC | 0.447 | 0.377 | -0.213 | -0.172 | -0.661 | 2.14 | 2.85 | 2.74 | 0.975 | 2.08 | 6.49 | 5.67 | 0.439 | 1.14 | 1.07 | -0.145 | 0.015 | 0.949 | -0.21 | 1.47
3 | TCTATTAGTTGACGGGCAACCGACGAGTCCGTTT | 0.51 | 0.776 | 0.073 | 0.407 | 0.493 | 0.565 | 0.00282 | 1.62 | 3.47 | 2.48 | 2.04 | 0.118 | 0.163 | 0.317 | 0.156 | 0.38 | 0.151 | 0.201 | 0.109 | 0.613
4 | TCACATAGGTAAATGCTAGGTGAAAGTCCGATCT | 0.401 | 0.564 | -0.036 | 0.378 | -0.343 | 1.03 | 0.475 | 1.83 | 3.11 | 2.49 | 2.22 | 1.12 | 0.19 | -0.0289 | -0.198 | 0.34 | -0.0319 | 0.692 | -0.153 | 0.251
5 | TCATATAAGTAATACAGGTGAAAGTCGGCATCTA | 1.33 | 1.22 | 0.589 | 1.15 | 0.275 | 1.79 | 1.29 | 2.38 | 4.28 | 3.42 | 3.37 | 1.87 | 0.985 | 0.83 | 1.07 | 0.888 | 0.782 | 1.1 | 1.95 | 0.567
6 | TCATAAAGGTAAACAGGTGAAAGTCCGTAAGTTA | 1.21 | 1.53 | 0.0462 | 1.44 | -0.2 | 2.83 | 2.29 | 3.47 | 4.28 | 3.89 | 3.73 | 2.72 | 0.109 | 0.863 | 1.24 | 1.22 | 0.86 | 1.89 | 1.6 | 1.65
7 | CCTTACGGGTCATTGACAGGTTATAGCATTTGGA | 5.92 | 4.79 | 1.1 | 3.85 | 0.271 | 5.27 | 3.6 | 4.06 | 1.55 | 2.75 | 2.34 | 2.72 | 0.642 | 0.325 | 2.77 | 3.94 | 0.591 | 4.67 | 0.122 | 3.64
8 | CAAACTACGTCACCGGAAGGTCAAAGTCCGCATG | 3.24 | 3.3 | 3.72 | 3.48 | 1.01 | 3.5 | 1.14 | 1.71 | 0.159 | 1.15 | 0.517 | 1.61 | 0.449 | 1.03 | 2.68 | 3.83 | 1.39 | 4.14 | 1.23 | 3.3
9 | CGAAATAGGTCATTGACAGGACAGTGAATAGTAA | 6.1 | 5.06 | 1.3 | 3.58 | 0.828 | 5.64 | 6.83 | 6.73 | 4.21 | 6.12 | 7.51 | 7.87 | 3.54 | 2.18 | 3.02 | 3.03 | 0.444 | 4.06 | 1.24 | 4.3
10 | CCTAGTTGGTCAATGTCACACACGCTATAGGTAC | 0.436 | 0.678 | 0.613 | 1.1 | 1.1 | 0.77 | 1.17 | 0.745 | 0.448 | 0.257 | 1.5 | 1.6 | 1.25 | 1.28 | 1.57 | 0.71 | 0.574 | 0.851 | 1.91 | 1.4
11 | GATACAGGGTCAGCTAGAGGCCACAGTATGGAAA | 4.67 | 3.33 | -0.234 | 2.65 | -0.958 | 4.64 | 4.12 | 3.58 | 1.09 | 2.68 | 1.47 | 2.57 | 0.921 | 0.377 | 2.57 | 3.94 | -0.253 | 5.22 | 0.785 | 4.2
12 | CGACCAAGGTCAGCAGGTCAGTGAAAGCGACGTG | 5.71 | 3.43 | -0.15 | 2.77 | -0.923 | 4.85 | 4.53 | 4.43 | 1.12 | 3.02 | 2.72 | 3.64 | -0.557 | -0.609 | 2.7 | 3.18 | -0.228 | 4.62 | 0.262 | 5.02
13 | ACAGACAGGGGAGTGAAGGTAACTCAGCTGGACG | 0.0883 | 0.0557 | -0.294 | 0.312 | 0.211 | 0.211 | 0.82 | 0.301 | -0.0675 | 0.442 | -0.166 | -0.191 | 0.22 | -0.386 | 0.229 | -0.136 | 0.147 | -0.342 | 0.313 | 0.21
14 | CGTCCAAGGTTAAAGGTCAGTGAAGAGATGACGG | 6.23 | 5.21 | 1.72 | 4.9 | 0.226 | 6.28 | 8.06 | 7.36 | 6.31 | 8.12 | 1.93 | 4.19 | 0.18 | 0.148 | 3.37 | 5.79 | 0.975 | 7.42 | 1.36 | 5.01
